C-LANA FP: inhibitors of KSHV LANA C-terminal domain DNA binding; MBP-C-LANA/FAM-LBS DNA binding, fluorescence polarization; actives 0.078% (n = 340,000); AID 504423; inhibition, % at 9 µM;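 active = highest replicate inhibition at or above 60% at 9 µM, even if other replicates fall short; inactive = all replicates below 60% inhibition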
Keap1 Nrf2 FP: inhibitors of human Keap1-Nrf2 protein-protein interaction | Q14145 | Keap1 Kelch-Nrf2 peptide fluorescence polarization, 1536-well | inhibition, % at 9.4 µM | actives 0.15% (n = 340,000); in the data active = inhibition above about 12%; inconclusive = no clear call, values can overlap the other calls; inactive = below about 7.3%;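 also: human Keap1 Kelch domain with fluorescein labeled Nrf2 9mer peptide probe; higher means more block of Keap1 binding to Nrf2 peptide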
HDAC3 inh: blocks human histone deacetylase 3; O15379; recombinant HDAC3, fluorogenic peptide/trypsin coupled, fluorescence; inhibition, % at 8.3 µM; actives 0.15% (n = 320,000); AID 2718; in the data active = inhibition above about 26%, passing the limit was not always enough; inconclusive = no clear call, values can overlap the other calls
NSD2 HMT inh: blocks human histone methyltransferase NSD2; O96028; NSD2 peptide methylation, AlphaScreen, 120 min; inhibition, % at 12.5 µM; actives 0.54% (n = 310,000); in the data active = inhibition above about 50%
Target sequence (O96028 whole entry, looked up): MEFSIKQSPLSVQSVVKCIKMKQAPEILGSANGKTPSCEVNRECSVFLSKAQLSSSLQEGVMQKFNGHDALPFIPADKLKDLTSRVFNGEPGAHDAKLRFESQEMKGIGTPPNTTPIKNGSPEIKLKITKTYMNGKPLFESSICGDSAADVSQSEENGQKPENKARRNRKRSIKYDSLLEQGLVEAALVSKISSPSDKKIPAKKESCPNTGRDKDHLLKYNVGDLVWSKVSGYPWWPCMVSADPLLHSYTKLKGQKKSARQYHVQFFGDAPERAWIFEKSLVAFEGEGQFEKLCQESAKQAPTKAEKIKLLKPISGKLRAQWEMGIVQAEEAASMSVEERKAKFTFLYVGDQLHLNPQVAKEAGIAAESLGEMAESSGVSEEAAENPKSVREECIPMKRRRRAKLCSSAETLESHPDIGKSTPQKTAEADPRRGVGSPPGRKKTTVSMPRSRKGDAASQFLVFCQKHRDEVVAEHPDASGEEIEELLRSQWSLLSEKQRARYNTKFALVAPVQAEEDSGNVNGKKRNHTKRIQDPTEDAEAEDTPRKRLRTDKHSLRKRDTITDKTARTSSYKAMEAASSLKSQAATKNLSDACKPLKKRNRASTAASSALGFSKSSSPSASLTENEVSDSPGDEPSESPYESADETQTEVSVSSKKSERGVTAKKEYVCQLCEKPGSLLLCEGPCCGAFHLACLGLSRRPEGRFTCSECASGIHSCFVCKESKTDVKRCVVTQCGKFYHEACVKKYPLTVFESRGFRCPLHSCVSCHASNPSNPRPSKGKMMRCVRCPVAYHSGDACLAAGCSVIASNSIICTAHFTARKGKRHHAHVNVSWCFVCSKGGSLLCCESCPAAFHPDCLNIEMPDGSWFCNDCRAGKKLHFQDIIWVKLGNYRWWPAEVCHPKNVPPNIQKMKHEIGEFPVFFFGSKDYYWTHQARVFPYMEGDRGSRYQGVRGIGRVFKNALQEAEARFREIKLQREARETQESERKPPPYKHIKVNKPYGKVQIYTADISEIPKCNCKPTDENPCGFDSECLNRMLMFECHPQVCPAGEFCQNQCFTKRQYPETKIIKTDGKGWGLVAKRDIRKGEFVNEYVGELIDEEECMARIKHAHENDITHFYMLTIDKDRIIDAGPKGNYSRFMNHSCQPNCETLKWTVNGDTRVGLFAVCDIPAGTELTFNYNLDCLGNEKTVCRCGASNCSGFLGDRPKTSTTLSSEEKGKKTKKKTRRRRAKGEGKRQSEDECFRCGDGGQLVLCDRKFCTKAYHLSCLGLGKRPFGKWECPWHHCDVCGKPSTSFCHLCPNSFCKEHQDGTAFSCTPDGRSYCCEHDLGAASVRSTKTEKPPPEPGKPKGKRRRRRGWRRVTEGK
Casp6 inh: caspase-6 (human) enzyme inhibition; purified caspase-6, Z-VEID-R110 cleavage fluorescence; P55212; AID 686996; actives 0.53% (n = 350,000); inhibition, % at 12.5 µM;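 active = mean inhibition across replicates at least about 35%, with every replicate also reaching that limit, limit read from the data; inconclusive = only one of the two criteria met; inactive = neither criterion met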
N-glyco inh: N-linked glycosylation inhibition. D54 ERlucT glycosylation luciferase reporter, 24 h; percent of 100 nM tunicamycin response. reporter increase, % at 12.5 µM. actives 0.23% (n = 360,000). AID 588692;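 active = mean luciferase reporter signal, scaled so untreated is 0 and the glycosylation-blocking control 100, at or above a set limit in every replicate; inconclusive = mean reaches the limit but not every replicate does; inactive = mean below the limit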;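 also: luciferase carries N-glycosylation sites so blocking glycosylation raises the light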
AlphaScreen art: interferes with AlphaScreen signal, flagging NSD2 false positives. AlphaScreen artifact counterscreen, preloaded methylated H4 peptide. AC35, µM (doses to about 10 µM). shares compounds with NSD2 HMT inh. actives 9.4% (n = 1,500); call rule not given here
Hits are given with their value; . = inactive; ? = inconclusive; / = not tested or not shown. An excerpt weighted towards active compounds, which were near 1.1% of everything screened.

SMILES | C-LANA FP | Keap1 Nrf2 FP | HDAC3 inh | NSD2 HMT inh | Casp6 inh | N-glyco inh | AlphaScreen art
CCN(C(=S)Nc1cccnc1)c1cccc2ccccc12 | . | . | . | 100.1 | . | . | .
COc1ccccc1NC1C=CS(=O)(=O)C1 (stereo unspecified) | . | . | . | 97.3 | / | . | .
CO[C@@H]1CN(C)C(=O)c2cc(NS(=O)(=O)c3cn(C)cn3)ccc2OC[C@H](C)N(CCC(F)(F)F)C[C@@H]1C | / | / | / | / | . | / | /
CCOC(=O)CCCCC(=O)c1[nH]c(=O)[nH]c1CSc1nc2ccccc2[nH]1 | . | . | . | 99.7 | / | . | .
COc1ccc2c(C#N)c3ccccn3c2c1 | . | . | ? | 52 | 62 | . | .
COc1ccc(S(=O)(=O)N(C)CC(=O)NCCN2CCOCC2)cc1Cl | . | . | . | 86.5 | . | . | .
CN(C)CC#Cc1ccc([C@H]2[C@@H](CO)N3CCCCN(CC4CC4)C[C@H]23)cc1 | / | / | / | / | . | / | /
O=C1NC(=S)S/C1=C\c1cc2ccccc2nc1N1CCCCC1 | . | . | . | 83.3 | . | . | .
CC=Cc1ccc2n(c1=O)C[C@H]1[C@H](CO)[C@@H](C(=O)NC3CCCC3)N[C@@H]21 (mixture of isomers) | / | / | / | / | . | / | /
CN(N=Nc1cccc([N+](=O)[O-])c1)c1ccccc1 | . | . | . | . | . | . | /
O=c1c2ccccc2nnn1CSc1nc2ccccc2c(=O)n1CCCO | . | . | . | 51.6 | . | . | .
CCN1CC2CCCC3(C1)C(=O)NC1(CCCCC1)N=C23 (stereo unspecified) | . | . | . | 56.0 | / | . | .
COCC(=O)Nc1ccc2c(c1)C(=O)N(C)[C@@H]1CC[C@H](CC(=O)NCc3ccccc3)O[C@H]1CO2 | / | / | / | / | . | / | /
CCN(CC)C(=O)Oc1ccc2c(c1)O/C(=C\c1ccco1)C2=O | . | . | . | . | . | . | /
Cc1c([N+](=O)[O-])cc(N2C(=O)C=CC2=O)cc1[N+](=O)[O-] | . | . | / | 55 | . | . | .
CCOC(=O)c1cc(NC(=O)CN2CCCC2)cc(C(=O)OCC)c1 | . | . | . | 96.4 | . | . | .
O=C(Nc1ccc(Cl)c(Cl)c1)N[C@H]1CC[C@H](CCNC(=O)c2ccc(F)cc2)O[C@@H]1CO | / | / | / | / | . | / | /
C[C@H](CO)N1C[C@H](C)[C@@H](CN(C)C)OCCCC[C@H](C)Oc2ccc(NS(=O)(=O)c3ccc(F)cc3)cc2C1=O | / | / | / | / | . | / | /
CC(C)NC(=O)N1[C@@H]2CN(C(=O)c3ccccc3F)c3ccccc3[C@@H]2[C@@H]1CO | / | / | / | / | . | / | /
CN(C)c1cccc2c(S(=O)(=O)Nc3ccccn3)cccc12 | . | . | . | 57.8 | / | . | .
CN(C)CC(=O)Nc1ccc2c(c1)[C@@H]1C[C@H](CC(=O)NCc3ccccc3)O[C@@H](CO)[C@@H]1O2 | / | / | / | / | . | / | /
CCC(=O)N(Cc1cc2ccc(C)cc2n2nnnc12)C1CCCCC1 | . | . | . | . | / | . | /
CCOc1ccccc1C=C1CCc2ccccc2C1=O | / | / | / | . | . | . | /
CCc1ccc2cccc3c2c1N=CN3C | . | . | . | 112.5 | 60.8 | . | .
COc1cc(C(=O)NC(C)c2ccc3ccccc3c2)cc(Cl)c1O (stereo unspecified) | . | . | . | 74 | . | . | .
SMILES | C-LANA FP | Keap1 Nrf2 FP | HDAC3 inh | NSD2 HMT inh | Casp6 inh | N-glyco inh | AlphaScreen art
Cc1noc(C)c1NC(=O)N(C)C[C@@H]1Oc2ccc(NC(=O)Cc3ccccc3)cc2C(=O)N([C@@H](C)CO)C[C@H]1C | / | / | / | / | . | / | /
CC1(C)CC(=O)C(C=Nc2cccnc2)=C(O)C1 | . | . | . | . | / | . | /
C[n+]1cccc2cccc([O-])c21 | . | . | / | 103 | 52 | . | .
C=CCn1c(SCc2ccc3c(c2)OCO3)nc2scc(-c3ccco3)c2c1=O | . | . | . | 116.7 | / | . | .
C[C@H](CO)N1C[C@H](C)[C@@H](CN(C)C(=O)Nc2cccc3ccccc23)Oc2ccc(NC(=O)Nc3ccc(F)cc3)cc2CC1=O | / | / | / | / | . | / | /
O=C(OCc1ccc(Cl)c(Cl)c1)c1cccnc1Cl | . | . | . | 107.2 | . | . | .
CN(C)CC(=O)N1[C@H](CO)[C@@H](c2ccccc2)C12CN(C(=O)c1ccc(F)cc1)C2 | / | / | / | / | . | / | /
C[C@@H]1CN([C@H](C)CO)C(=O)c2cccc(NS(=O)(=O)c3ccc(F)cc3)c2O[C@H]1CN(C)S(=O)(=O)c1cccs1 | / | / | / | / | . | / | /
C[C@@H]1CN([C@H](C)CO)S(=O)(=O)c2ccc(C3=CCCC3)cc2O[C@@H]1CN(C)C(=O)c1cccnc1 | / | / | / | / | . | / | /
CNCCCOc1ccc2c(c1)CCC2 | . | . | . | 61.1 | . | . | .
CC1C2(C)OC(=N)C(C#N)(C(C)O2)C1(C#N)C#N (stereo unspecified) | . | . | / | . | / | . | /
COc1cc(/C=C2/C(=O)CNC2=O)ccc1O | . | . | . | . | / | . | /
Nc1nnc2c(n1)CCCC2 | . | . | . | 58.4 | / | . | .
COc1ccc(NC(=S)Nc2ccccc2)cn1 | . | . | . | . | . | . | /
COc1ccc(NC(=O)Nc2ccc3c(c2)CC(=O)N([C@@H](C)CO)C[C@H](C)[C@H](CN(C)Cc2ccc(C(=O)O)cc2)O3)cc1 | / | / | / | / | . | / | /
CO[C@H]1CN(C)C(=O)c2cc(NS(=O)(=O)c3cccc(C)c3)ccc2OC[C@@H](C)NC[C@H]1C | / | / | / | / | . | / | /
C[C@@H]1CN([C@H](C)CO)S(=O)(=O)c2ccc(-c3ccccc3)cc2O[C@@H]1CN(C)C | / | / | / | / | . | / | /
Cc1ccc(C#N)c(SCc2ccccc2F)n1 | / | / | . | 60.4 | . | . | .
COc1ccccc1-c1cccc(-c2nc(C(=O)N3CCOCC3)cc3c2[C@@H](CCO)N([S@](=O)C(C)(C)C)C3)c1 | / | / | / | / | . | / | /
C/C(C=Nn1c(-c2ccc(F)cc2)n[nH]c1=S)=C/c1ccco1 | / | / | / | 61 | / | / | .
CSC1=NSC2=NC(=O)/C(=C\c3cccs3)C(=N)N12 | . | . | . | . | / | . | /
Cc1cc(Cl)c(OCCN2C(=O)NC(C)(C)C2=O)c(Br)c1 | . | . | . | 71 | / | . | .
Cc1cccc(-c2nnc(SCC(=O)c3ccc(O)cc3O)n2C)c1 | . | . | . | 96.4 | . | . | .
COc1ccc(/C=N/Nc2cc(N3CCCC3)nc(N3CCCC3)n2)cc1 | . | . | . | 101.9 | . | . | .
COc1cccc(=O)c2c(C)n(-c3ccc(C(=O)O)cc3)c(C)c12 | . | . | . | 78.7 | . | . | .
O=C(c1ccccc1OCc1ccccc1Br)N1CCN(c2ncccn2)CC1 | . | . | . | 99.1 | / | . | .
